# Assay results as given in PubChem BioAssay (NCATS).
# Several values for one entry are separate records, joined by “and”; a condition that tells them apart may be missing. Equal values may be shown once. Inconclusive results are not listed. Unmarked numbers belong to inactive results. Activity calls are given as the source filed them. Calls follow the shape of the dose curve; as a rule, active = well fitted inhibition curve with a large enough effect; inconclusive = small, poorly fitted or top-dose-only effect; inactive = flat fitted curve, though single readings scatter.
# Tested on: NIH3T3
# Assay: Cytotoxic Profiling of Annotated Libraries Using Quantitative High-Throughput Screening (AID 1296008); also: nearly all actives have a fitted effect of over 60% in size
# Settings: Five cell lines viability, CellTiter-Glo ATP luminescence, 48-72 h; max response: stronger effect = lower value
# Method in brief: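 Compounds were pin-transferred onto cells and incubated 48 or 72 hr at 37 degree Celsius, 95% humidity. CellTiter-Glo was added, plates sat 10 min at room temperature, then ATP-coupled luminescence was imaged as the viability read-out.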
# % is scaled to controls: 0 for no effect and ±100 for the full control effect; potency is read from the fitted curve at half-maximal effect.
SMILES,max response,Potency,outcome
CCCCOC(=O)c1ccccc1C(=O)OCc1ccccc1,-6.85%,–,–
C=C[C@@H]1CN2CCC1C[C@@H]2[C@@H](O)c1ccnc2ccccc12 (some centres not stated),-16.7%,–,–
c1ccc(CCCN2CCN(CCOC(c3ccccc3)c3ccccc3)CC2)cc1,–,16.6 µM (active),–
O=c1[nH]c2ccc(Cl)cc2c(N[C@@H]2CN3CCC2CC3)c1-c1nc2ccccc2[nH]1,–,83.3 nM (active) and 206 nM (active),–
O=C(NCC1CCOCC1)c1cnc(Nc2ccc(Cl)cc2Cl)nc1C(F)(F)F,-3.44% and -3.65%,–,–
CC1(C)CC/C(=C/c2ccc(Cl)cc2)C1(O)Cn1cncn1 (configuration not stated),-11.7%,–,–
O=C(N[C@@H](COc1ccc2[nH]c(=O)[nH]c2c1)c1ccccc1)c1cccn(Cc2ccc(F)c(F)c2)c1=O,-25.3%,–,–
O=C(O)COc1nc(Cl)c(Cl)cc1Cl,-4.26%,–,–
CC(C)[C@H]1C(=O)N[C@H](CO)Cc2c[nH]c3cccc(c23)N1C,-1.36%,–,–
COC(=O)c1cncn1C(C)c1ccccc1 (configuration not stated),3.22%,–,–
C[C@]12CCC(=O)C(O)=C1CC[C@@H]1[C@H]3CCC(=O)[C@@]3(C)CC[C@@H]12,4.69%,–,–
CCC(=O)O[C@@H]1C=C2CCC3C(CCC4(C)C3CC[C@@H]4OC(=O)CC)C2CC1 (some centres not stated),–,–,inactive
COC1=CC(C)=C[C@@H](C)[C@@H](O)[C@@H](C)CC(C)=CC=C[C@H](OC)[C@H]([C@@H](C)[C@@H](O)[C@H](C)[C@@]2(O)C[C@@H](O)[C@H](C)[C@@H](C(C)C)O2)OC1=O,–,0.0148 µM (active),–
O=C1CCC[C@@H]2[C@H]3CCCN4CCC[C@@H](CN12)[C@@H]34,–,–,inactive
CCOCCOC(C)=O,-2.47%,–,–
C[C@]12CC[C@@H]3[C@@H](CCC4=CC(=O)CC[C@@H]43)[C@@H]1CC[C@@H]2OC(=O)CCc1ccccc1,-6.38%,–,–
Cc1ccc(Cl)c(O)c1,–,–,inactive
CN[C@@H](C)[C@H](O)c1ccccc1,-5.73%,–,–
Nc1ccc(Cl)cc1,2.51%,–,–

SMILES,max response,Potency,outcome
CC(Cc1ccc(O)cc1)NCC(O)c1cc(O)cc(O)c1 (configuration not stated),-6.43%,–,–
CC(C)NCC(O)c1ccc([N+](=O)[O-])cc1 (configuration not stated),-0.143%,–,–
O=[N+]([O-])/N=C1\NCCN1Cc1ccc(Cl)nc1,-2.1%,–,–
C=CC(=O)NCNC(=O)C=C,-14.2%,–,–
O=c1cccc2n1CC1CNC[C@H]2C1,-3.34%,–,–
O=S(=O)(CC1CS1)c1ccc(Oc2ccccc2)cc1 (configuration not stated),-6.16%,–,–
Nc1ccc(N=Nc2ccccc2)cc1,–,6.86 µM (active),–
CC(=CCCC1=CCC(C2=CC(=O)OC2O)OC1O)CCC1=C(C)CCCC1(C)C (configuration not stated),-0.889%,–,–
COc1cc2cc(c1Cl)N(C)C(=O)C[C@H](OC(=O)C(C)C)[C@]1(C)O[C@H]1[C@H](C)[C@@H]1C[C@@](O)(NC(=O)O1)[C@H](OC)C=CC=C(C)C2,-88.8%,–,–
c1cc2ccc3cccc4ccc(c1)c2c34,-19.4%,–,–
Nc1ccc(Sc2ccc(N)cc2)cc1,-12.3%,–,–
C[C@@H]1CC[C@H]2[C@@H](C)C(=O)O[C@@H]3O[C@@]4(C)CC[C@H]1[C@]32OO4,-12.8%,–,–
O=C(Nc1ccccc1-c1ccc(Cl)cc1)c1cccnc1Cl,–,–,inactive
NC1CC1c1ccccc1 (configuration not stated),-3.94%,–,–
Cc1c(C(=O)Nc2cccc(C(F)(F)F)c2)cc(-c2ccccc2)n1CCCN1CCOCC1,-26.5% and -21.7%,–,–
COCCOCCO,2.23%,–,–
C[C@]12CC[C@H]3[C@@H](CCC4=CC(=O)CC[C@@]43C)[C@H]1CC[C@H]2OC(=O)CCC1CCCC1,3.21%,–,–
OCCCBr,-4.76%,–,–
